Assay results reported in PubChem BioAssay (Tox21).
Where “and” joins values, the source holds several entries; their conditions need not be identical. Equal entries are not always repeated. Inconclusive results are not listed. Calls of active or inactive are those of the source. Unless noted, calls follow the shape of the dose curve; as a rule, active = well fitted curve in the direction sought with a large enough effect in the repeat runs; inconclusive = weak or mixed curves; inactive = no such curve, though single readings can be large; an effect the other way counts as inactive or inconclusive.

Tests used:
[1] = qHTS assay to identify small molecule agonists of the hypoxia (HIF-1) signaling pathway - cell viability counter screen (AID 1224844; calls by dose curve; also: potency is read from the fitted curve at half-maximal effect; nearly all actives have a fitted effect of over 50% in size)
Outline: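 HRE-bla ME-180 cells, 2,000/well in 0.5% dialyzed FBS medium, treated 17 h at 37C with compounds. Viability read in the same wells as the bla reporter, by CellTiter-Glo luminescence after 30 min at room temperature.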

[2] = qHTS RealTime-Glo MT Cell Viability Assay in HepG2 cells - 24 hour (AID 1224867); also: nearly all actives have a fitted effect of over 50% in size; also: potency is read from the fitted curve at half-maximal effect
Outline: (§1)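 HepG2 cells (600/well) were dispensed with RealTime-Glo reagents, incubated 5 h at 37 °C, then treated with compounds in DMSO for up to 40 h. Nonlytic NanoLuc luminescence reflecting viable cells was read at each stated time point.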

[3] = A CellTox Green Cytotoxicity Assay to monitor cytotoxicity in HEK293 cells - 0 hour (AID 1224869); also: nearly all actives have a fitted effect of over 50% in size; also: potency is read from the fitted curve at half-maximal effect; as to Cytotoxicity: % is scaled to controls: 0 for no effect and ±100 for the full control effect
Outline: (§2)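 HEK293 cells, 600/well, were preincubated 5 hours and then exposed to compounds at 37 C for up to 40 hours. A cell-impermeant cyanine dye staining dead-cell DNA was read by fluorescence at 0, 8, 16, 24, 32 and 40 h time points.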

[4] = qHTS RealTime-Glo MT Cell Viability Assay in HepG2 cells - 40 hour (AID 1224870); also: nearly all actives have a fitted effect of over 50% in size; also: potency is read from the fitted curve at half-maximal effect
Outline: (§3)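 HepG2 cells mixed with RealTime-Glo MT reagents (NanoLuc plus cell-permeant prosubstrate) were seeded at 600 cells/well, incubated 5 h at 37 C/5% CO2, then pinned with compounds in DMSO; nonlytic luminescence tracked viability during 40 h treatment.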

[5] = A CellTox Green Cytotoxicity Assay to monitor cytotoxicity in HEK293 cells - 40 hour (AID 1224871); also: nearly all actives have a fitted effect of over 45% in size; also: potency is read from the fitted curve at half-maximal effect
Outline: as §2

[6] = qHTS RealTime-Glo MT Cell Viability Assay in HepG2 cells - 8 hour (AID 1224873); also: nearly all actives have a fitted effect of over 55% in size; also: potency is read from the fitted curve at half-maximal effect
Outline: as §3

[7] = qHTS RealTime-Glo MT Cell Viability Assay in HEK293 cells - 40 hour (AID 1224874); details: RealTime-Glo luminescence; max response: stronger effect = lower value; also: nearly all actives have a fitted effect of over 50% in size; also: potency is read from the fitted curve at half-maximal effect; as to max response: % is scaled to controls: 0 for no effect and ±100 for the full control effect
Outline: (§4)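 600 cells/well were plated with the nonlytic NanoLuc/prosubstrate reagent, pre-incubated 5 h, then given 23 nL of compound in DMSO. Incubation at 37 C for 40 h, with luminescence from viable-cell-reduced substrate read repeatedly from 0 h.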

[8] = A CellTox Green Cytotoxicity Assay to monitor cytotoxicity in HEK293 cells - 24 hour (AID 1224875); also: nearly all actives have a fitted effect of over 45% in size; also: potency is read from the fitted curve at half-maximal effect; as to activity change: % is scaled to controls: 0 for no effect and ±100 for the full control effect
Outline: as §2

[9] = A CellTox Green Cytotoxicity Assay to monitor cytotoxicity in HepG2 cells - 16 hour (AID 1224876); also: nearly all actives have a fitted effect of over 45% in size; also: potency is read from the fitted curve at half-maximal effect
Outline: (§5)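 HepG2 cells, 600/well, preincubated 5 h with CellTox Green dye, then exposed to Tox21 compounds in DMSO at 37 C for up to 40 h. Dead-cell DNA fluorescence read at the indicated time point.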

[10] = qHTS RealTime-Glo MT Cell Viability Assay in HepG2 cells - 32 hour (AID 1224877); also: nearly all actives have a fitted effect of over 55% in size; also: potency is read from the fitted curve at half-maximal effect
Outline: as §1

[11] = A CellTox Green Cytotoxicity Assay to monitor cytotoxicity in HepG2 cells - 24 hour (AID 1224878); also: nearly all actives have a fitted effect of over 45% in size; also: potency is read from the fitted curve at half-maximal effect
Outline: as §5

[12] = A CellTox Green Cytotoxicity Assay to monitor cytotoxicity in HepG2 cells - 40 hour (AID 1224879); also: nearly all actives have a fitted effect of over 40% in size; also: potency is read from the fitted curve at half-maximal effect
Outline: as §5

[13] = qHTS RealTime-Glo MT Cell Viability Assay in HEK293 cells - 0 hour (AID 1224880)
Outline: as §4

[14] = qHTS assay to identify small molecule agonists of the estrogen related receptor (ERR) signaling pathway from Tox21 library (AID 1224849; calls by dose curve; also: % is scaled to controls: 0 for no effect and ±100 for the full control effect; nearly all actives have a fitted effect of over 15% in size); details: ERR reporter cell line, ONE-Glo luciferase, 18 h; at 92.4 µM (top of the series) unless noted
Outline: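 ERR reporter cells (NTP line) pre-incubated 6 hours at 37 C, then exposed to compounds for 18 hours at 37 C. ONE-Glo luciferase luminescence was read after 30 minutes at room temperature.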

[15] = qHTS RealTime-Glo MT Cell Viability Assay in HEK293 cells - 32 hour (AID 1224868); also: nearly all actives have a fitted effect of over 50% in size; also: potency is read from the fitted curve at half-maximal effect
Outline: (§6)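 HEK293 cells seeded with NanoLuc/prosubstrate reagent, rested 5 h at 37 C, then dosed and kept at 37 C up to 40 h. Nonlytic real-time luminescence from viable cells read at 0, 8, 16, 24, 32 and 40 h.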

[16] = qHTS RealTime-Glo MT Cell Viability Assay in HEK293 cells - 16 hour (AID 1224872); also: nearly all actives have a fitted effect of over 50% in size; also: potency is read from the fitted curve at half-maximal effect
Outline: as §6

[17] = qHTS assay to identify small molecule agonists of H2AX (AID 1224845; active = well fitted activation curve with a large enough effect in the signal ratio in the repeat runs, not every such curve was filed as active; the % refers to the signal ratio; also: potency is read from the fitted curve at half-maximal effect)
Outline: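 Wild-type CHO-K1 cells plated overnight, then exposed 3 hr at 37C to compounds at 15 concentrations (0.76% DMSO). Lysed, then HTRF anti-pH2AX(S139)-cryptate/anti-H2AX-d2 detection after 24 hr at room temperature; emissions 665 and 620 nm.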

[18] = qHTS assay to identify small molecule agonists of H2AX - cell viability counter screen (AID 1224847; calls by dose curve; also: nearly all actives have a fitted effect of over 30% in size; also: potency is read from the fitted curve at half-maximal effect)
Outline: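 Viability of CHO-K1 (wild type) cells after 3 hr compound exposure was measured by CellTiter-Glo luminescence.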

[19] = qHTS assay to identify small molecule antagonists of the estrogen related receptor (ERR) signaling pathway from Tox21 library (AID 1224848); also: nearly all actives have a fitted effect of over 50% in size; also: potency is read from the fitted curve at half-maximal effect
Outline: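 Cells: ERR line, 2,000/well; 6 h preincubation 37 C/5% CO2. Cpd in DMSO via pin tool; 18 h, 37 C. ONE-Glo, 30 min RT, luminescence.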

[20] = qHTS assay to identify small molecule agonists of the hypoxia (HIF-1) signaling pathway (AID 1224846; active = well fitted activation curve with a large enough effect in the signal ratio in the repeat runs, not every such curve was filed as active; the % refers to the signal ratio; also: % is scaled to controls: 0 for no effect and ±100 for the full control effect)
Outline: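 HRE-bla ME-180 beta-lactamase reporter cells in medium with 0.5% dialyzed FBS, pre-incubated 5 h then exposed to compounds 17 h at 37C, 5% CO2; reporter induction read with CCF4-AM FRET substrate.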

O=C(O)c1cc[c]([Hg][Cl])cc1
active: Potency [1] 54.9 µM | Potency [2] 24.5 µM | Potency [4] 24.5 µM | Potency [5] 17.4 µM | Potency [6] 34.7 µM | Potency [7] 15.5 µM | Potency [8] 24.5 µM | Potency [9] 38.9 µM | Potency [10] 24.5 µM | Potency [11] 27.5 µM | Potency [12] 19.5 µM
inactive: Potency [3] | Potency [13]

S=C=Nc1cccc2ccccc12
active: Potency [1] 48.5 µM
inactive: activity change, positive = activation [14] -54.3% | Potency [2] | Potency [15] | Potency [3] | Potency [5] | Potency [16] | Potency [6] | max response [7] 2.28% | Potency [8] | Potency [9] | Potency [10] | Potency [11] | Potency [12] | Potency [13]

N#CC(Cl)Cl
inactive: Potency [17] | Potency [18] | activity change, positive = activation [14] -30.9% | Potency [2] | Potency [3] | Potency [6] | Potency [8] | Potency [10] | Potency [11] | Potency [13]
active: Potency [12] 1.2 µM

C[C@@H]1O[C@@H](O[C@H]2C[C@@H](O)[C@]3(CO)[C@H]4[C@H](O)C[C@]5(C)[C@@H](C6=CC(=O)OC6)CC[C@]5(O)[C@@H]4CC[C@]3(O)C2)[C@H](O)[C@H](O)[C@H]1O
inactive: Potency [17] | Potency [18] | Potency [3] | Potency [5] | Potency [8] | Potency [9] | Potency [11] | Potency [12]

COC(=O)N(C(=O)N1COC2(C(=O)OC)Cc3cc(Cl)ccc3C2=N1)c1ccc(OC(F)(F)F)cc1 (configuration not stated)
inactive: Potency [17] | activity change, positive = activation [14] -49.3% [at 42.5 µM] | Potency [2] | Potency [15] | Potency [3] | Potency [4] | Potency [5] | Potency [8] | Potency [10] | Potency [11] | Potency [12] | Potency [13]
active: Potency [19] 11.9 µM

O=[N+]([O-])O.O=[N+]([O-])O.[Cd]
inactive: Potency [3] | Potency [4] | Potency [6] | Potency [9] | Potency [13]
active: Potency [15] 49 µM | Potency [5] 6.92 µM | Potency [7] 24.5 µM | Potency [11] 49 µM | Potency [12] 43.6 µM

CS(=O)(=O)c1ccc(C(=O)C2C(=O)CCCC2=O)c([N+](=O)[O-])c1
inactive: outcome [20] | Potency [18] | Potency [19] | activity change, positive = activation [14] -0.0686% | Potency [2] | Potency [4] | Potency [6] | Potency [10]
active: Potency [3] 44.4 µM | Potency [5] 44.4 µM | Potency [16] 12.5 µM | Potency [8] 44.4 µM | Potency [11] 39.6 µM | Potency [12] 2.23 µM

ClC1=C(Cl)C2(Cl)C3C(Cl)C=CC3C1(Cl)C2(Cl)Cl (configuration not stated)
inactive: Potency [3] | Potency [4] | Potency [13]
active: Potency [5] 55.2 µM and 49 µM | Potency [16] 43.8 µM and 43.6 µM | Potency [7] 49.2 µM and 49 µM | Potency [8] 49.2 µM and 49 µM

CC(C)OC(=S)S
active: Potency [17] 35.7 µM
inactive: Potency [2] | Potency [15] | Potency [3] | Potency [4] | Potency [5] | Potency [6] | max response [7] 12.1% | Potency [8] | Potency [9] | Potency [10] | Potency [13]

C=CCC1=C(C)C(OC(=O)C2C(C=C(C)C)C2(C)C)CC1=O (configuration not stated)
inactive: activity change, positive = activation [14] -28.6% | Potency [4] | Potency [10] | Potency [13]
active: Potency [18] 60.1 µM | Potency [19] 20.5 µM | Potency [15] 26 µM | Potency [16] 20.7 µM | Potency [7] 41.2 µM | Potency [8] 51.9 µM

Nc1ccc(Cc2ccc(N)c(Cl)c2)cc1Cl
active: Potency [19] 26.4 µM | Potency [15] 26.6 µM | Potency [16] 29.9 µM | Potency [7] 23.7 µM
inactive: activity change, positive = activation [14] -35.2% | Potency [2] | Potency [3] | Potency [4] | Potency [5] | Potency [8] | Potency [9] | Potency [12] | Potency [13]

CNC(C)Cc1ccc2c(c1)OCO2 (configuration not stated)
inactive: Potency [18] | Potency [2] | Potency [15] | Potency [3] | Potency [5] | Potency [16] | Potency [6] | max response [7] -1.8% | Potency [8] | Potency [9] | Potency [10] | Potency [11] | Potency [12] | Potency [13]

ClC(Cl)=C(c1ccc(Cl)cc1)c1ccc(Cl)cc1
inactive: Potency [19] | activity change, positive = activation [14] -26.1% and 7.66% | Potency [2] | Potency [3] | Potency [4] | Potency [8] | Potency [9] | Potency [10] | Potency [11] | Potency [12] | Potency [13]
active: Potency [5] 43.6 µM | Potency [16] 56.3 µM

[Cl][Sb]([Cl])[Cl]
inactive: Potency [18] | Potency [2] | Potency [3] | Potency [4] | Potency [16] | Potency [6] | Potency [8] | Potency [9] | Potency [10] | Potency [11] | Potency [13]
active: Potency [5] 24.5 µM

CC(C)(C)c1ccc(CSc2cnn(C(C)(C)C)c(=O)c2Cl)cc1
inactive: outcome [20] | activity change, positive = activation [14] -52.9% | Potency [3] | Potency [4] | Potency [5] | Potency [8] | Potency [9] | Potency [10] | Potency [13]
active: Potency [19] 0.0054 µM | Potency [15] 0.011 µM | Potency [16] 0.436 µM | Potency [7] 0.0069 µM | Potency [12] 43.6 µM

Nc1ccccc1C(=O)OC/C=C/c1ccccc1
inactive: Potency [2] | Potency [3] | Potency [4] | Potency [5] | Potency [8] | Potency [9] | Potency [10] | Potency [12] | Potency [13]
active: Potency [18] 101 µM | Potency [15] 24.6 µM | Potency [16] 24.6 µM | Potency [7] 24.6 µM
